Data on 39 molecules can be found in PubChem BioAssay (NCATS).

The structures appear in SMILES notation. Inconclusive results are not listed. Active and inactive are the calls of the source. The call rests on the fitted dose curve; in most records, active means well fitted curve in the direction sought with a large enough effect; inconclusive means small, poorly fitted or top-dose-only effect, or another doubt; inactive means no such curve, though single readings can be large; an effect the other way counts as inactive or inconclusive.
Potency means the concentration at half of the fitted maximal effect.

The first test is described as follows: qHTS of pediatric cancer cell lines to identify multiple opportunities for drug repurposing: Primary screen for U-2 OS cells (AID 1347096). Further: nearly all actives have a fitted effect of over 50% in size.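 On activity change, negative = cytotoxic: plate controls were DMSO wells for no effect and bortezomib positive control wells for full effect.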 The conditions noted are these: U-2 OS viability, CellTiter-Glo luminescence, 48 h; series mostly up to 46 µM; activity change, negative = cytotoxic: at the top concentration. A digest of the protocol: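 Cells (500-1,000/well) in growth media were settled 5 h at 37 degrees C, then given compounds for 48 h. Viability was read as CellTiter-Glo luminescence. Primary runs used MIPE at 11 points (0.78 nM-46 µM) and NPC at 8 points (0.59 nM-46 µM); follow-ups used 11 points.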
Take `COc1c(N2C[C@@H]3CCCN[C@@H]3C2)c(F)cc2c(=O)c(C(=O)O)cn(C3CC3)c12`: the “activity change, negative = cytotoxic” value was -2.49% (inactive).

For the molecule `CCO[C@H](Cc1ccc(OCCc2ccc(OS(C)(=O)=O)cc2)cc1)C(=O)O`, the “activity change, negative = cytotoxic” value was 10.9% (inactive).

`CC(C)(C)NCC(O)COc1ccccc1OCC1CCCO1` (stereo not drawn): the “activity change, negative = cytotoxic” value is 7.78% (inactive).

For `Cc1cc(O)c2c(O)c3c(O)cccc3cc2c1`, the “activity change, negative = cytotoxic” value was 4.6% (inactive).

Turning to `CCC(C(=O)OCCN1CCOC(c2ccccc2)C1C)c1ccccc1` (stereo not drawn), the “activity change, negative = cytotoxic” value is -3.24% (inactive).

Regarding `O=C1[C@@H]2[C@H]3CC[C@H](C3)[C@@H]2C(=O)N1CCCCN1CCN(c2ncccn2)CC1`, the “activity change, negative = cytotoxic” value is 0.0797% (inactive).

For `O=C1CC2(CCCC2)CC(=O)N1CCNCC1COc2ccccc2O1` (stereo not drawn), the “activity change, negative = cytotoxic” value was -0.109% (inactive).

As for `COC(=O)c1cc(S(N)(=O)=O)ccc1OC`, the “activity change, negative = cytotoxic” value was 2.1% (inactive).

As for `CO/N=C(\C(=O)O)c1csc(NC(=O)CCl)n1`, the “activity change, negative = cytotoxic” value is 13.2% (inactive).

On to `Cc1ccc(C(=O)Oc2ccc(C(O)CNC(C)(C)C)cc2OC(=O)c2ccc(C)cc2)cc1` (stereo not drawn), for which the “activity change, negative = cytotoxic” value is -27.7% (inactive).

On to `O=C(O)c1ccccc1Nc1cc(Cl)ccc1C(=O)O`, for which the “activity change, negative = cytotoxic” value was 9.32% [at 16.1 µM] (inactive).

For `CC(=O)OCC(=O)Nc1cc(C#N)cc(NC(=O)COC(C)=O)c1Cl`, the “activity change, negative = cytotoxic” value was 3.57% (inactive).

Regarding `O=C(O)c1ccc(OCCN2CCCCC2)cc1`, the “activity change, negative = cytotoxic” value is 12.2% (inactive).

Take `CN(C)C(=O)CNC(=O)Cc1ccccc1`: the “activity change, negative = cytotoxic” value was -10.7% (inactive).

Take `C[C@]12CCC(=O)C=C1CC[C@@H]1[C@@H]2[C@@H](O)C[C@@]2(C)[C@H]1CC[C@]2(O)C(=O)COC(=O)CCC(=O)O`: the “activity change, negative = cytotoxic” value was -1.11% (inactive).

`C=C(C)C(=O)OCC(O)CO` (stereo not drawn): the “activity change, negative = cytotoxic” value was 1.46% (inactive).

As for `O=C(O)C(=O)Nc1cccc(-c2nn[nH]n2)c1`, the “activity change, negative = cytotoxic” value was 14.5% (inactive).

Turning to `Cc1ccccc1N1CCN(CCc2nnc3n2CCCC3)CC1`, the “activity change, negative = cytotoxic” value was 2.39% (inactive).

As for `OCCc1ccccc1`, the “activity change, negative = cytotoxic” value is 17.7% (inactive).

For `CN1C(=O)c2ccccc2C1=O`, the “activity change, negative = cytotoxic” value was -4.96% [at 92.7 µM] (inactive).

In the case of `CCCCOCCOC(=O)c1cccnc1`, the “activity change, negative = cytotoxic” value was 7.38% (inactive).

Take `Nc1ccc(C(=O)N2CC3CC(CN(Cc4ccccc4)C3)C2)cc1`: the “activity change, negative = cytotoxic” value was 11.2% (inactive).

For `Cc1[nH]cnc1-c1ccc(Cl)cc1`, the “activity change, negative = cytotoxic” value was 4.27% (inactive).

Consider `COc1cc(C(=O)OC(COCCC(C)C)CN2CCOCC2)cc(OC)c1OC` (stereo not drawn), for which the “activity change, negative = cytotoxic” value is 6.96% (inactive).

With `C[C@H]1C[C@@H]2[C@H]([C@@H](O)C[C@@]3(C)[C@H]2CC[C@]3(O)C(=O)CO)[C@@]2(C)C=CC(=O)C=C12`, the “activity change, negative = cytotoxic” value is 7.36% (inactive).

As for `CC(Oc1c(Cl)cccc1Cl)C1=NCCN1` (stereo not drawn), the “activity change, negative = cytotoxic” value is 13.4% (inactive).

With `COC(=O)c1cc(Cl)ccc1OC`, the “activity change, negative = cytotoxic” value was -0.809% (inactive).

As to `Cc1ccc2ccc(Cl)cc2n1`, the “activity change, negative = cytotoxic” value is 14.4% (inactive).

On to `CCCCCCCCCCCCCCCCCCN(C)C`, for which the “activity change, negative = cytotoxic” value is -4.04% (inactive).

As to `Oc1cccc2[nH]ccc12`, the “activity change, negative = cytotoxic” value is 14.9% (inactive).

Regarding `CN(C)CCN1CCN(c2cccc(Cl)c2)C1=O`, the “activity change, negative = cytotoxic” value was 10.4% (inactive).

As for `Cc1ccc(C(C)OC(=O)C2(C)CCC(C(=O)O)C2(C)C)cc1` (stereo not drawn), the “activity change, negative = cytotoxic” value was 6.71% (inactive).

`N#CC1(c2ccc(F)cc2)CCC(=O)CC1`: the “activity change, negative = cytotoxic” value was 7.6% (inactive).

For `CCCCCCCCCCCCCCCC[n+]1ccccc1`, the Potency is 21.1 µM (active).

For `O=C(O)CNC(=O)CNC(=O)CNC(=O)CSC(=O)c1ccccc1`, the “activity change, negative = cytotoxic” value was -6.95% (inactive).

Turning to `COc1cc(OC)nc(O[C@H](C(=O)O)C(OC)(c2ccccc2)c2ccccc2)n1`, the “activity change, negative = cytotoxic” value was -5.31% (inactive).

`NC(=O)COCCN1CCN(C(c2ccccc2)c2ccc(Cl)cc2)CC1` (stereo not drawn): the “activity change, negative = cytotoxic” value was -2.29% (inactive).

`C1=CC2C3C=CC(C3)C2C1` (stereo not drawn): the “activity change, negative = cytotoxic” value is 16.2% [at 92.7 µM] (inactive).

Regarding `OC1(c2ccccc2)CCNCC1`, the “activity change, negative = cytotoxic” value was 6.31% (inactive).

The next test is described as follows: qHTS of pediatric cancer cell lines to identify multiple opportunities for drug repurposing: Primary screen for Saos-2 cells (AID 1347097). Further: nearly all actives have a fitted effect of over 40% in size. On activity change, negative = cytotoxic: on the % scale 0 is the no-effect control and ±100 the full control effect. The conditions noted are these: Saos-2 viability, CellTiter-Glo ATP luminescence, 48 h; series mostly up to 46 µM; activity change, negative = cytotoxic: at the top concentration. A digest of the protocol: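 CRCs from 8- or 11-point titrations (lowest final 0.59 nM NPC, 0.78 nM MIPE). Cell viability: CellTiter-Glo after 48 h incubation, 15 min room-temperature development, luminescence imaging.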
Take `COc1c(N2C[C@@H]3CCCN[C@@H]3C2)c(F)cc2c(=O)c(C(=O)O)cn(C3CC3)c12`: the “activity change, negative = cytotoxic” value was -17% (inactive).

Take `CCO[C@H](Cc1ccc(OCCc2ccc(OS(C)(=O)=O)cc2)cc1)C(=O)O`: the “activity change, negative = cytotoxic” value is -2.73% (inactive).

Take `CC(C)(C)NCC(O)COc1ccccc1OCC1CCCO1` (stereo not drawn): the “activity change, negative = cytotoxic” value was 11.5% (inactive).

For `Cc1cc(O)c2c(O)c3c(O)cccc3cc2c1`, the “activity change, negative = cytotoxic” value is 1.85% (inactive).

Turning to `CCC(C(=O)OCCN1CCOC(c2ccccc2)C1C)c1ccccc1` (stereo not drawn), the “activity change, negative = cytotoxic” value was -17.7% (inactive).

In the case of `O=C1[C@@H]2[C@H]3CC[C@H](C3)[C@@H]2C(=O)N1CCCCN1CCN(c2ncccn2)CC1`, the “activity change, negative = cytotoxic” value was -10.4% (inactive).

Consider `O=C1CC2(CCCC2)CC(=O)N1CCNCC1COc2ccccc2O1` (stereo not drawn), for which the “activity change, negative = cytotoxic” value was -6.29% (inactive).

Regarding `COC(=O)c1cc(S(N)(=O)=O)ccc1OC`, the “activity change, negative = cytotoxic” value was 7.12% (inactive).

Regarding `CO/N=C(\C(=O)O)c1csc(NC(=O)CCl)n1`, the “activity change, negative = cytotoxic” value was 18.1% (inactive).

Take `Cc1ccc(C(=O)Oc2ccc(C(O)CNC(C)(C)C)cc2OC(=O)c2ccc(C)cc2)cc1` (stereo not drawn): the “activity change, negative = cytotoxic” value is -73% (inactive).

As to `O=C(O)c1ccccc1Nc1cc(Cl)ccc1C(=O)O`, the Potency was 9.2 µM (active).

For `CC(=O)OCC(=O)Nc1cc(C#N)cc(NC(=O)COC(C)=O)c1Cl`, the “activity change, negative = cytotoxic” value is 1.91% (inactive).

In the case of `O=C(O)c1ccc(OCCN2CCCCC2)cc1`, the “activity change, negative = cytotoxic” value was 0.585% (inactive).

On to `CN(C)C(=O)CNC(=O)Cc1ccccc1`, for which the “activity change, negative = cytotoxic” value is -25.2% (inactive).

As for `C[C@]12CCC(=O)C=C1CC[C@@H]1[C@@H]2[C@@H](O)C[C@@]2(C)[C@H]1CC[C@]2(O)C(=O)COC(=O)CCC(=O)O`, the “activity change, negative = cytotoxic” value was -2.92% (inactive).

Regarding `C=C(C)C(=O)OCC(O)CO` (stereo not drawn), the “activity change, negative = cytotoxic” value was -28.1% (inactive).

For the molecule `O=C(O)C(=O)Nc1cccc(-c2nn[nH]n2)c1`, the “activity change, negative = cytotoxic” value was 1.42% (inactive).

For `Cc1ccccc1N1CCN(CCc2nnc3n2CCCC3)CC1`, the “activity change, negative = cytotoxic” value was 5.45% (inactive).

As for `OCCc1ccccc1`, the “activity change, negative = cytotoxic” value is 14.5% (inactive).

`CN1C(=O)c2ccccc2C1=O`: the “activity change, negative = cytotoxic” value was -27.8% [at 92.7 µM] (inactive).

Turning to `CCCCOCCOC(=O)c1cccnc1`, the “activity change, negative = cytotoxic” value is 23.5% (inactive).

With `Nc1ccc(C(=O)N2CC3CC(CN(Cc4ccccc4)C3)C2)cc1`, the “activity change, negative = cytotoxic” value is 7.11% (inactive).

`Cc1[nH]cnc1-c1ccc(Cl)cc1`: the “activity change, negative = cytotoxic” value is 6.9% (inactive).

With `COc1cc(C(=O)OC(COCCC(C)C)CN2CCOCC2)cc(OC)c1OC` (stereo not drawn), the “activity change, negative = cytotoxic” value was 4.88% (inactive).

Turning to `C[C@H]1C[C@@H]2[C@H]([C@@H](O)C[C@@]3(C)[C@H]2CC[C@]3(O)C(=O)CO)[C@@]2(C)C=CC(=O)C=C12`, the “activity change, negative = cytotoxic” value was -18.2% (inactive).

Take `CC(Oc1c(Cl)cccc1Cl)C1=NCCN1` (stereo not drawn): the “activity change, negative = cytotoxic” value is 8.04% (inactive).

Take `COC(=O)c1cc(Cl)ccc1OC`: the “activity change, negative = cytotoxic” value is -24.2% (inactive).

Take `Cc1ccc2ccc(Cl)cc2n1`: the “activity change, negative = cytotoxic” value is -2.49% (inactive).

Consider `CCCCCCCCCCCCCCCCCCN(C)C`, for which the “activity change, negative = cytotoxic” value is -15.2% (inactive).

In the case of `Oc1cccc2[nH]ccc12`, the “activity change, negative = cytotoxic” value is 25.6% (inactive).

For `CN(C)CCN1CCN(c2cccc(Cl)c2)C1=O`, the “activity change, negative = cytotoxic” value was 3.02% (inactive).

As to `Cc1ccc(C(C)OC(=O)C2(C)CCC(C(=O)O)C2(C)C)cc1` (stereo not drawn), the “activity change, negative = cytotoxic” value was -10.1% (inactive).

Take `N#CC1(c2ccc(F)cc2)CCC(=O)CC1`: the “activity change, negative = cytotoxic” value is 29.1% (inactive).

Turning to `CCCCCCCCCCCCCCCC[n+]1ccccc1`, the Potency is 15 µM (active).

Consider `O=C(O)CNC(=O)CNC(=O)CNC(=O)CSC(=O)c1ccccc1`, for which the “activity change, negative = cytotoxic” value is -7.63% (inactive).

Regarding `COc1cc(OC)nc(O[C@H](C(=O)O)C(OC)(c2ccccc2)c2ccccc2)n1`, the “activity change, negative = cytotoxic” value was -24.5% (inactive).

In the case of `NC(=O)COCCN1CCN(C(c2ccccc2)c2ccc(Cl)cc2)CC1` (stereo not drawn), the “activity change, negative = cytotoxic” value is 1.86% (inactive).

As to `C1=CC2C3C=CC(C3)C2C1` (stereo not drawn), the “activity change, negative = cytotoxic” value is 5.52% [at 92.7 µM] (inactive).

On to `OC1(c2ccccc2)CCNCC1`, for which the “activity change, negative = cytotoxic” value was 5.81% (inactive).
